The structures appear in SMILES notation. Activity calls are given as the source filed them. Rule for the calls: active = hit-call score of the fitted dose curve at least 0.9, where 1 is the maximum; inactive = score below 0.9.

The AC50 is the midpoint of the concentration-response curve, whichever way the signal moves.

Read-out in this experiment: Lipase C (LIPC), LIPC (gene 3990)
The experiment is described as follows: LTEA_HepaRG_LIPC: Life Technologies and Expression Analysis (LTEA) Assay for Lipase C (LIPC) using HepaRG (AID 2283514). As to conditions: mRNA level, 48 h; actives raise or lower the signal. As for the experimental part: LTEA_HepaRG is a cell based, multiplexed-readout assay that uses HepaRG, a human liver cell line, with measurements taken at 48 hours after chemical dosing on a 96-well plate.LTEA_HepaRG_LIPC is one of 102 assay component(s) measured in the LTEA HepaRG cell culture assay. It is a marker of Steatosis.Data from the assay component LTEA_HepaRG_LIPC was analyzed into 1 endpoint. This assay endpoint, LTEA_HepaRG_LIPC, was analyzed with bidirectional fitting relative to DMSO as the negative control and baseline of activity. Using a type of inducible reporter, measures of mRNA induction for gain or loss-of-signal activity can be used to understand regulation of transcription factor activity. To generalize the intended target to other relatable targets, this assay endpoint is annotated to the esterase intended target family, where the subfamily is lipase.
A total of 1060 chemcials from the ToxCast library were tested in eight-point concentration-response experiments. Cell culture and cytotoxicity assays were conducted at Thermo Fisher Scientific's Custom Services facility (Madison, WI). A single lot of human HepaRG cells (Thermo Fisher Scientific, Frederick, MD) was used for the cell culture experiments. 96-well format collagen type I coated plates of human HepaRG cells were prepared using established methods. Briefly, cryopreserved HepaRG cells were thawed, plated at a density of approximately 100,000 cells/well in HepaRG Thaw, Plate, and General Purpose media (HPRG770, Thermo Fisher Scientific), and incubated for 48 hours. 0.5% DMSO was selected as vehicle control to balance the requisite need of DMSO in HepaRG cultures to maintain differentiation (for example, baseline metabolism, proportions of hepatocytes vs. cholangiocytes), while enabling further hepatic receptor pathway activation (for example, PXR and CAR) in response to chemical exposure. 48 hours after plating, the culture medium was replaced with HepaRG Serum-Free Incudtion Media. Cells were exposed to each test chemical in duplicate and maintained in CO2 incubators for another 48 hours. Chemical plates were thawed to room temperature and 200x concentrations of treatment groups were prepared. 8-point conentration-reponse curves were made with the highest exposure at 100 uM, followed by half-log dilutions, all in 0.5% DMSO. Each test plate contained variouse controls, induction positive controls (1mM phenobarbital), cytotoxicity positive controls ([…] aflatoxin B1), vehicle controls (0.5% DMSO), and total lysis controls (0.5% DMSO). Cell morphology images were taken using an Essen IncuCyte FLR automated microscope, with six 96-well plates imaged in about 24 minutes. Images were captured and exported and JPEG files. Spent culture media was transfered to black-well plates for the LDH assay, and remaining media was sorted at -80 C for later use. Cells were treated with RLT buffer and frozen until shipped for gene expression analysis. Total RNA was isolated from the cell suspension in 75 uL of Buffer RLT (Qiagen, Germantown, MD 20874) by Quintiles/Expression Analysis (Durham, NC) using a custom isolation procedure. Total RNA from each plate well was transferred to a preamplification plate. Fluidigm's 96.96 Dynamic ArrayTM (Fluidigm, Amsterdam, the Netherlands) technology was used for gene expression analyses by quantitative reverse transcription polymerase chain reaction (qRT-PCR, performed by Quintiles/Expression Analysis, Durham, NC)89. Standard TaqManTM Assays (Applied Biosystems/ThermoFisher Scientific, Foster City, CA) were used to assess the expression of 93 genes selected based on their selectivity and sensitivity to important hepatic receptors known to be modulated by environmental chemicals; importance in human hepatocyte functionality; and hepatotoxicity. […]
For the compound `CC(C)N(C(=O)SCC(Cl)=C(Cl)Cl)C(C)C`, the call was inactive.

Consider `CCc1cccc(C)c1N(C(=O)CCl)C(C)COC` (stereo not given), for which the outcome was inactive.

On to `CCOP(=S)(Oc1cnc(C(C)(C)C)nc1)OC(C)C` (stereo not given), for which the AC50 was 18.8 µM (active).

As for `CCOP(=S)(OCC)Oc1ccc([N+](=O)[O-])cc1`, the outcome was inactive.

For `CCC(=O)Nc1ccc(Cl)c(Cl)c1`, the result was inactive.

In the case of `CC(C1CC1)C(O)(Cn1cncn1)c1ccc(Cl)cc1` (stereo not given), the call was inactive.

Consider `CSc1nc(NC(C)C)nc(NC(C)C)n1`, for which the result was inactive.

With `CCc1cnc(C2=NC(C)(C(C)C)C(=O)N2)c(C(=O)O)c1` (stereo not given), the result was inactive.

For the compound `CN1COCN(Cc2cnc(Cl)s2)C1=N[N+](=O)[O-]`, the call was inactive.

As for `Nc1c(Cl)cc([N+](=O)[O-])cc1Cl`, the AC50 was 75.3 µM (active).

Consider `CC1(C(=O)Nc2ccc(O)c(Cl)c2Cl)CCCCC1`, for which the outcome was inactive.

Consider `Nc1nc(N)nc(NC2CC2)n1`, for which the compound was classed as inactive.

In the case of `CNC(=O)ON=C(C)SC`, the compound was called inactive.

In the case of `S=C1NCCN1`, the result was inactive.

In the case of `Cc1ccn2nc(S(=O)(=O)Nc3c(F)cccc3F)nc2n1`, the compound was classed as inactive.

Turning to `COP(=O)(NC(C)=O)SC` (stereo not given), the compound was classed as inactive.

On to `O=[N+]([O-])c1cc(C(F)(F)F)c(Cl)c([N+](=O)[O-])c1Nc1ncc(C(F)(F)F)cc1Cl`, for which the AC50 was 24.4 µM (active).

Turning to `COc1cc(OC)nc(Sc2cccc(Cl)c2C(=O)O)n1`, the compound was classed as inactive.

As for `CON=C(C(=O)OC)c1ccccc1CON=C(C)c1cccc(C(F)(F)F)c1`, the call was inactive.

In the case of `CCCCN(CC)c1c([N+](=O)[O-])cc(C(F)(F)F)cc1[N+](=O)[O-]`, the result was inactive.

For the compound `C#CCC1=C(C)C(OC(=O)C2C(C=C(C)C)C2(C)C)CC1=O` (stereo not given), the outcome was inactive.

Regarding `C#CC(C)(C)NC(=O)c1cc(Cl)cc(Cl)c1`, the compound was classed as inactive.

For the compound `N#CSCSC#N`, the AC50 was 93.7 µM (active).

Consider `CCOC(=O)CC(SP(=O)(OC)OC)C(=O)OCC` (stereo not given), for which the result was inactive.

Regarding `CC1=NNC(=O)N(/N=C/c2cccnc2)C1`, the outcome was inactive.

As for `CNC(=O)Oc1cccc2c1OC(C)(C)O2`, the compound was called inactive.

Regarding `CCOP(=O)(OCC)Oc1cc(C)nc(C(C)C)n1`, the compound was classed as inactive.

Consider `C=C(C)[C@H]1Cc2c(ccc3c2O[C@@H]2COc4cc(OC)c(OC)cc4[C@@H]2C3=O)O1`, for which the half-maximal activity concentration (AC50) is 12.7 µM (active).

For `CCCOCC(=Nc1ccc(Cl)cc1C(F)(F)F)n1ccnc1`, the half-maximal activity concentration (AC50) was 15.8 µM (active).

On to `CSc1nnc(C(C)(C)C)c(=O)n1N`, for which the call was inactive.

Consider `CN(C)NC(=O)CCC(=O)O`, for which the compound was classed as inactive.

As to `CCc1cccc(CC)c1N(COC)C(=O)CCl`, the result was inactive.

For the compound `Cc1nn(-c2cc(NS(C)(=O)=O)c(Cl)cc2Cl)c(=O)n1C(F)F`, the result was inactive.

For the compound `CCCSP(=O)(OCC)Oc1ccc(Br)cc1Cl` (stereo not given), the result was inactive.

Turning to `CCCOc1nn(C(=O)NS(=O)(=O)c2ccccc2C(=O)OC)c(=O)n1C`, the compound was called inactive.

`CCCCSP(=O)(SCCCC)SCCCC`: the AC50 was 83.6 µM (active).

On to `C[Si](Cn1cncn1)(c1ccc(F)cc1)c1ccc(F)cc1`, for which the AC50 is 26.7 µM (active).

Take `O=c1ccc(=O)[nH][nH]1`: the outcome was inactive.

Take `CN(C)[C@@H]1C(=O)C(C(N)=O)=C(O)[C@@]2(O)C(=O)C3=C(O)c4c(O)cccc4[C@@](C)(O)[C@H]3[C@H](O)[C@@H]12`: the call was inactive.

In the case of `COP(=O)(OC)C(O)C(Cl)(Cl)Cl` (stereo not given), the call was inactive.

The record behind these values is PubChem BioAssay (EPA / NIEHS).
